Structures are written as SMILES. Where “and” joins values, the source holds several entries; their conditions need not be identical. Equal entries are not always repeated. Calls of active or inactive are those of the source. Unless noted, the rule behind the calls is not given here.

For orientation: viability means a read-out of living cells in per cent, often relative to untreated cells. Usually inhibition stands for the relative decrease from the control value, in per cent.

Assay [1] is described as follows: kinase inhibitors against Plasmodium liver-stage infection, cell-based, known kinase inhibitor set, luminescence, hepatoma host viability (AID 624392).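 Note: infected cells incubated roughly two days before readout.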 To be noted: Plasmodium liver stage in hepatoma cells, luciferase luminescence, concentration not given here; liver cell % of control: measured here: host liver cell viability; parasite % of control: stronger effect = lower value.

A short description of assay [2]: stimulators of nuclear beta-catenin in C2C12, primary screen, imaging, WNT3A-conditioned medium, mouse C2C12, NPC library (AID 1117326; in the data active = nuclear beta-catenin stimulation mostly above about 4.2%, no sharp cut-off; inactive = mostly below about 10%). Conditions: stronger effect = higher value.
Assay [3] in a line: liver-stage malaria parasite growth inhibition, primary screen, cell-based, HepG2, luciferase luminescence, HepG2 viability (AID 624349; in the data active = parasite load remaining mostly below about 12%, no sharp cut-off; inactive = mostly above about 10%;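 note: 100% = mean of DMSO negative control wells on the same plate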). Conditions: P. berghei liver stage in HepG2, luciferase luminescence, concentration not given here; parasite load remaining: stronger effect = lower value; viability: measured here: HepG2 viability without parasites.
Assay [4] is described as follows: Cy5 fluorescence interference with SSB-bound oligo, artefact control for HCV NS3 helicase inhibitor project, biochemical, NIH Clinical Collection, E. coli SSB (AID 743268).
Assay [5] concerns Hepatitis C virus NS3 helicase. In words: HCV NS3 helicase inhibitors, primary screen, biochemical, fluorescence polarization, NIH Clinical Collection (AID 743270). To be noted: NS3 helicase binding to Cy5-dT15 DNA, stronger effect = higher value, concentration not given here.
Assay [6] deals with Single-stranded DNA-binding protein (Escherichia coli (strain K12)) (UniProt P0AGE0). In words: E. coli SSB displacement from DNA, counter-screen for HCV NS3 helicase inhibitor project, biochemical, fluorescence polarization, NIH Clinical Collection (AID 743271; in the data active = inhibition above about 28%). To be noted: stronger effect = higher value, concentration not given here.
Assay [7] can be described thus: fluorescence interference in NS3h assay format, artefact control for HCV NS3 helicase inhibitor project, biochemical, NIH Clinical Collection (AID 743272).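 Note: HCV NS3 helicase with a Cy5 labelled single stranded DNA probe.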 To be noted: fluorescence interference counterscreen, stronger effect = lower value. A general note: Counterscreens check selectivity or assay interference.
Assay [8] has as its system Neuropilin-2 / VEGF-C interaction (human). The assay can be described thus: inhibitors of NRP2–VEGF-C binding, biochemical, microplate binding format, z-score (AID 743281). Conditions: microplate NRP2/VEGF-C binding assay; stronger effect = lower value.

As to `COc1cc2c(N3CCN(C(=O)Nc4ccc(OC(C)C)cc4)CC3)ncnc2cc1OCCCN1CCCCC1`, in assay [1], the liver cell % of control was 61.6% and 84.6% and 95.9%. Besides, in assay [1], the parasite % of control was 32.5% (inactive) and 57.6% (inactive) and 55.2% (inactive). Further, the nuclear beta-catenin stimulation in assay [2] (at 10 µM) was 1.7% (inactive); in assay [2] (stimulation, at 2 µM), -1.8%.

Turning to `NC1CCN(c2nc3c(cc2F)c(=O)c(C(=O)O)cn3-c2ccc(F)cc2F)C1` (stereo unspecified), the parasite load remaining in assay [3] was 96.2% (inactive) and 26.3% (inactive). Besides, the viability in assay [3] was 82.6% and 76%. Besides, the results for the fluorescence ratio in assay [4] and in assay [7] were 0.97 (inactive) and 0.98 (inactive), respectively. Further, the inhibition was -5.15% (inactive) in assay [5] and 9.91% (inactive) in assay [6]. Moreover, the z-score in assay [8] is -1.29 (inactive). Also, the nuclear beta-catenin stimulation in assay [2] (at 10 µM) is 1% (inactive); in assay [2] (stimulation, at 2 µM) it was 0.1%.

`CCc1oc2ccccc2c1C(=O)c1cc(Br)c(O)c(Br)c1`: the viability in assay [3] is 118% and 76% and 66.9%. The fluorescence ratio was 0.92 (inactive) in assay [4] and 0.93 (inactive) in assay [7]. Further, the inhibition in assay [5] was -2.84% (inactive); in assay [6] it was 9.06% (inactive). In addition, the z-score in assay [8] was 0.212 (inactive). Besides, the nuclear beta-catenin stimulation in assay [2] (at 10 µM) was 5.3% (inactive); in assay [2] (stimulation, at 2 µM), 4.6%.

The values above are taken from PubChem BioAssay.
